PubChem BioAssay (Tox21)
Records with an inconclusive call do not appear. A call without a number means that no potency is given here. Values without a mark were called inactive. Active and inactive are the calls of the source. The call rests on the fitted dose curve; in most records, active means well fitted inhibition curve with a large enough effect in the signal ratio in the repeat runs (not every such curve was filed as active); inconclusive means weak or mixed curves, or effect the other way; inactive means flat fitted curve, though single readings scatter; the % refers to the signal ratio.

Experiment: cAMP Responsive Elements (CRE) small molecule antagonists, cell-based qHTS assay (AID 1963591)
Conditions: CRE-bla HEK293T, beta-lactamase FRET ratio; series mostly up to 92.4 µM; activity change, negative = inhibition: at the top concentration
Description: U.S. Tox21 Program National Center for Advancing Translational Sciences [NCATS] Division of Preclinical Innovation [DPI] U.S. Environmental Protection Agency [EPA] National Institutes of Environmental Health Sciences [NIEHS] National Toxicology Program [NTP] U.S. Food and Drug Administration [FDA] Tox21 Assay Overview: CREB (cyclic-AMP Responsive Element Binding Protein) is a cellular transcription factor. It binds to certain DNA sequences called cAMP Responsive Elements (CRE) and regulates the transcription of the genes. […] This cell line can be used to find agonists/antagonists of the cyclic AMP signaling pathway. The activation of the report gene under culture conditions can be detected by fluorescence intensity. This cell line has been used to screen the Tox21 10K compound library to […].
Tox21 Assay Protocol Summary: CRE-bla Hek 293T cells were suspended in assay medium (DMEM containing 10% dialyzed FBS, 0.1 mM NEAA, 1 mM sodium pyruvate and 25 mM HEPES) and dispensed at 2,000 cells/4 uL /well into 1536-well black wall/clear bottom plates using a Multidrop Combi (ThermoFisher Scientific, Waltham, MA) dispenser. After the assay plates were incubated at 37 C/5% CO2 for 18 hrs, 23 nL of compounds dissolved in DMSO, positive controls or DMSO only was transferred to the assay plate by a pintool workstation (Kalypsys, San Diego, CA), followed by addition of 1 […] uL of 1.25uM NKH477 (0.25 uM as final concentration) in assay medium using a Flying Reagent Dispenser (Aurora Discovery, San Diego, CA). The plates were incubated at 37 C and 5% CO2 for 3 hrs. Then 1 uL of LiveBLAzer B/G FRET substrate (Invitrogen, Carlsbad, CA) was added to each well using Bioraptr Flying Reagent Dispenser (FRD, Aurora Discovery, San Diego, CA). The plates were incubated at room temperature for 2 h.

**Q.** Which “activity change, negative = inhibition” value does the source give for OCC(Cl)CCl (stereo not given) here?
**A.** 0.0127%

**Q.** For BrCc1ccc(Br)cc1, which “activity change, negative = inhibition” value is on record?
**A.** -0.558%

**Q.** For Nn1cnnc1, which Potency is on record?
**A.** inactive

**Q.** With COC(C)(C)CCCC(C)C/C=C/C(C)=C/C(=O)OC(C)C (stereo not given) as the compound, how does the Potency read?
**A.** inactive

**Q.** For CCOP(=S)(OCC)OP(=S)(OCC)OCC, which Potency is on record?
**A.** inactive

**Q.** With N#Cc1cccnc1 as the compound, how does the Potency read?
**A.** inactive

**Q.** With ClC(Cl)(Cl)C(Cl)(Cl)Cl as the compound, how does the “activity change, negative = inhibition” value read?
**A.** -0.0801%

**Q.** With Cc1ccc(N)cc1Cl as the compound, how does the “activity change, negative = inhibition” value read?
**A.** -6.94%

**Q.** With FC(F)(F)c1ccc(Cl)cc1 as the compound, how does the Potency read?
**A.** inactive

**Q.** With COc1cc(N)c(Cl)cc1C(=O)NC1CN2CCC1CC2 (stereo not given) as the compound, how does the “activity change, negative = inhibition” value read?
**A.** -4.41% [at 42.4 µM]

**Q.** With CC(Cl)CCl (stereo not given) as the compound, how does the “activity change, negative = inhibition” value read?
**A.** 7.14%

**Q.** For CCCCCc1cc(O)cc(O)c1, which “activity change, negative = inhibition” value is on record?
**A.** -7.67%

**Q.** For COc1ccc(C(O)(c2cncnc2)C2CC2)cc1 (stereo not given), which “activity change, negative = inhibition” value is on record?
**A.** 0.973%

**Q.** Which “activity change, negative = inhibition” value does the source give for O=C1CC(=O)NC(=O)N1 here?
**A.** 8.82%

**Q.** For O=S(=O)(Cl)Cl, which “activity change, negative = inhibition” value is on record?
**A.** 5.06%

**Q.** Which Potency does the source give for ClC(Cl)c1ccccc1 here?
**A.** inactive

**Q.** With CCOP(=S)(OCC)Oc1ccc([N+](=O)[O-])cc1 as the compound, how does the Potency read?
**A.** inactive

**Q.** For Oc1cc(Cl)ccc1Cl, which Potency is on record?
**A.** inactive

**Q.** With Cc1ccc2c(C)cccc2c1 as the compound, how does the “activity change, negative = inhibition” value read?
**A.** -3.8%

**Q.** Which Potency does the source give for CC(C)(O)C(=O)Nc1ccc([N+](=O)[O-])c(C(F)(F)F)c1 here?
**A.** inactive

**Q.** For BrC(Br)Br, which “activity change, negative = inhibition” value is on record?
**A.** -1.79%

**Q.** With CNC(=S)S as the compound, how does the Potency read?
**A.** inactive

**Q.** With OCCCCO as the compound, how does the Potency read?
**A.** inactive

**Q.** Which “activity change, negative = inhibition” value does the source give for CCOP(=O)(CN(CCO)CCO)OCC here?
**A.** -12%

**Q.** With O=C(O)C(F)(F)C(F)(F)C(F)(F)C(F)(F)C(F)(F)C(F)(F)F as the compound, how does the “activity change, negative = inhibition” value read?
**A.** 15.4%

**Q.** Which Potency does the source give for C=CCN=C=S here?
**A.** inactive

**Q.** Which “activity change, negative = inhibition” value does the source give for COc1ccc(O)c(C(C)(C)C)c1 here?
**A.** -21.3%

**Q.** For Oc1c(Cl)c(Cl)c(Cl)c(Cl)c1Cl, which Potency is on record?
**A.** inactive

**Q.** Which “activity change, negative = inhibition” value does the source give for C=C(C)[C@@H]1CC=C(C=O)CC1 here?
**A.** 17.1%

**Q.** With O=C(Cl)OCCOCCOC(=O)Cl as the compound, how does the “activity change, negative = inhibition” value read?
**A.** 5.07%

**Q.** For C[N+](C)(C)Cc1ccccc1, which Potency is on record?
**A.** inactive

**Q.** With CC1C=[C-]C=C1.[C-]#[O+].[C-]#[O+].[C-]#[O+].[Mn] as the compound, how does the Potency read?
**A.** inactive

**Q.** With Oc1ccccc1Cl as the compound, how does the Potency read?
**A.** inactive

**Q.** For NCCc1ccc(O)cc1, which “activity change, negative = inhibition” value is on record?
**A.** 0.604% [at 42.4 µM]

**Q.** Which “activity change, negative = inhibition” value does the source give for C[C@H]1O[C@H](OC2[C@@H](O)[C@@H](O)C(O)[C@H](O)[C@H]2O)[C@@H](N)C[C@@H]1N=C(N)C(=O)O (stereo not given in full) here?
**A.** 2.98%

**Q.** Which Potency does the source give for Cc1ccccc1[N+](=O)[O-] here?
**A.** inactive

**Q.** For NNC(=S)NN, which “activity change, negative = inhibition” value is on record?
**A.** 4.27%

**Q.** Which Potency does the source give for CC1CC(=O)O1 (stereo not given) here?
**A.** inactive

**Q.** For CNC(=O)O/N=C/C(C)(C)S(C)=O (stereo not given), which Potency is on record?
**A.** inactive

**Q.** Which Potency does the source give for Oc1ccc(Cl)cc1 here?
**A.** inactive
